Assay [1] in a line: qHTS assay to identify aromatase inhibitors - cell viability counter screen (AID 743084).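 Note: cells stimulated with testosterone during compound exposure; nearly all actives have a fitted effect of over 55% in size.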 On the technique in general: Quantitative high-throughput screening tests each substance at several concentrations.
Assay [2] in a line: qHTS assay to identify small molecule that activate the aryl hydrocarbon receptor (AhR) signaling pathway - cell viability counter screen (AID 743086). Note: series mostly up to about 70 µM; nearly all actives have a fitted effect of over 45% in size. Summed up: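 Cytotoxicity counter screen: CellTiter-Fluor signal (30 min, 37 C) in 4000 HepG2 cells/well carrying the DRE-luciferase reporter, following 24 h compound exposure at 37 C.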
Assay [3] addresses Peroxisome proliferator-activated receptor gamma (Homo sapiens) (UniProt P37231). Put plainly: qHTS assay to identify small molecule agonists of the peroxisome proliferator-activated receptor gamma (PPARg) signaling pathway (AID 743094; active = well fitted activation curve with a large enough effect in the signal ratio in the repeat runs, not every such curve was filed as active; the % refers to the signal ratio; note: potency is the fitted concentration of half-maximal effect). An outline of the steps: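 Cells from the PPARg UAS-bla HEK293H line are plated and incubated 5 h at 37C. Compounds in DMSO are pinned in and left 17 h at 37C. LiveBLAzer B/G substrate is then added for 1 h at room temperature before fluorescence is measured.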

Assay [4] has the same target. Put plainly: qHTS assay to identify small molecule antagonists of the peroxisome proliferator-activated receptor gamma (PPARg) signaling pathway (AID 743191; calls by dose curve; note: nearly all actives have a fitted effect of over 30% in size; note: potency is the fitted concentration of half-maximal effect). Summed up:
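Beta-lactamase reporter under UAS control in HEK293H PPARg-bla cells; compound treatment 17 h at 37C. Read-out: fluorescence intensity after 1 h room-temperature incubation with LiveBLAzer B/G FRET substrate.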

Assay [5] is described as follows: qHTS assay for small molecule agonists of the antioxidant response element (ARE) signaling pathway (AID 743202; active = well fitted activation curve with a large enough effect in the signal ratio in the repeat runs, not every such curve was filed as active; the % refers to the signal ratio; note: potency is the fitted concentration of half-maximal effect). An outline of the steps:
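Beta-lactamase reporter activity, read as fluorescence intensity, reflects ARE/Nrf2 pathway induction in HepG2 cells after 16 h compound exposure at 37 C; substrate loading was 2 h at room temperature.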

Assay [6] can be described thus: qHTS assay for small molecule agonists of the antioxidant response element (ARE) signaling pathway - cell viability counter screen (AID 743203; calls by dose curve; note: nearly all actives have a fitted effect of over 55% in size). An outline of the steps: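 Cytotoxicity was tested in parallel with the ARE reporter screen. ARE-bla HepG2 cells were exposed to compounds for 16 hrs, and viability was taken from CellTiter-Glo luminescence.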
Assay [7] in a line: qHTS assay for small molecule activators of the heat shock response signaling pathway - cell viability counter screen (AID 743209). Note: nearly all actives have a fitted effect of over 50% in size. Summed up: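 Cytotoxicity counter screen run in parallel with the HSE beta-lactamase reporter, using the same wells. HeLa HSE-bla cells received compound for 5 h at 37 C; ATP-based CellTiter-Glo luminescence was measured after 30 min at room temperature.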

A short description of assay [8]: qHTS assay for small molecule activators of the heat shock response signaling pathway (AID 743210; active = well fitted activation curve with a large enough effect in the signal ratio in the repeat runs, with a control signal flat, not every such curve was filed as active; the % refers to the signal ratio;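 note: HeLa cells with beta-lactamase reporter driven by heat shock elements; series mostly up to about 63 µM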). An outline of the steps: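 Fluorescence from a cleaved B/G FRET substrate (2.5 h, room temp) reports HSE-driven beta-lactamase in HeLa cells treated 5 h at 37 C with DMSO-dissolved compounds.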
Assay [9] can be described thus: qHTS assay to identify small molecule agonists of the peroxisome proliferator-activated receptor delta (PPARd) signaling pathway - cell viability counter screen (AID 743211). Note: nearly all actives have a fitted effect of over 55% in size. An outline of the steps: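 Read-out: CellTiter-Glo luminescence, 30 min RT, measured in the same wells as the beta-lactamase reporter. Cells: GeneBLAzer PPAR delta UAS-bla HEK293H, 3000 cells/well, compound exposure 17 h at 37C.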

Assay [10] addresses Peroxisome proliferator-activated receptor delta (Homo sapiens) (UniProt Q03181). Nature of the assay: qHTS assay to identify small molecule agonists of the peroxisome proliferator-activated receptor delta (PPARd) signaling pathway (AID 743212; calls by dose curve). An outline of the steps:
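Steps: seed PPARd-bla HEK293H cells; incubate 5 h, 37 C, 5% CO2; add compounds in DMSO; incubate, 37 C; add LiveBLAzer B/G FRET substrate; hold 2 h at room temperature; measure fluorescence.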

A short description of assay [11]: qHTS assay to identify small molecule antagonists of the peroxisome proliferator-activated receptor delta (PPARd) signaling pathway - cell viability counter screen (AID 743213). Note: nearly all actives have a fitted effect of over 50% in size. Summed up:
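Luminescence from CellTiter-Glo, added after the bla read and incubated 30 min at room temperature, gives viability of HEK293H PPARd-bla cells exposed to compounds for 17 h at 37 C with 300 nM L165041.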

Assay [12] concerns the target Peroxisome proliferator-activated receptor delta (Homo sapiens) (UniProt Q03181). Nature of the assay: qHTS assay to identify small molecule antagonists of the peroxisome proliferator-activated receptor delta (PPARd) signaling pathway (AID 743215; active = well fitted inhibition curve with a large enough effect in the signal ratio in the repeat runs, not every such curve was filed as active; the % refers to the signal ratio;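 note: cells stimulated with agonist L165041 at 300 nM final during compound exposure; series mostly up to about 62 µM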). An outline of the steps: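 Cells: HEK293H with a UAS-driven beta-lactamase reporter responsive to PPARd. Compounds were co-added with L165041 (300 nM, final) and incubated 17 h at 37 C before a 2 h room-temperature FRET substrate step and fluorescence reading.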

Assay [13] in a line: qHTS assay to identify small molecule agonists of the farnesoid-X-receptor (FXR) signaling pathway - cell viability counter screen (AID 743218). Note: nearly all actives have a fitted effect of over 45% in size. Note: potency is the fitted concentration of half-maximal effect. An outline of the steps:
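Cells were seeded, left 5 h at 37 C and 5% CO2, then dosed with compound in DMSO for 16 h. After the beta-lactamase FRET read, CellTiter-Glo was added and luminescence measured 30 min later.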

Assay [14] can be described thus: qHTS assay to identify small molecule antagonists of the farnesoid-X-receptor (FXR) signaling pathway - cell viability counter screen (AID 743221; active = well fitted cell-killing curve with a large enough effect in the repeat runs, not every such curve was filed as active; note: nearly all actives have a fitted effect of over 50% in size; note: potency is the fitted concentration of half-maximal effect). Summed up: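 HEK 293T FXR-bla cells, 5 h pre-incubation; compound + CDCA 50 uM final, 16 h, 37 C; beta-lactamase FRET read first, then CellTiter-Glo luminescence, 30 min RT.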
The target of assay [15] is Vitamin D3 receptor (Homo sapiens) (UniProt P11473). Put plainly: qHTS assay to identify small molecule agonists of the vitamin D receptor (VDR) signaling pathway (AID 743222; calls by dose curve). An outline of the steps: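 Cells carrying a VDR-driven beta-lactamase reporter are seeded at 2,000 per well and rested 4 h. Compounds in DMSO are added for 16 h at 37C, and FRET substrate fluorescence is measured after 2 h at room temperature.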

The target is the same in assay [16]. Put plainly: qHTS assay to identify small molecule antagonists of the vitamin D receptor (VDR) signaling pathway (AID 743223; active = well fitted inhibition curve with a large enough effect in the signal ratio in the repeat runs, not every such curve was filed as active; the % refers to the signal ratio). An outline of the steps: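 Beta-lactamase reporter read-out: FRET substrate fluorescence after 2 h at room temperature, following 16 h exposure of VDR-bla cells to test compound plus 3 nM (final) 1alpha,25-dihydroxyvitamin D3 agonist at 37C.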

Assay [17] in a line: qHTS assay to identify small molecule antagonists of the peroxisome proliferator-activated receptor gamma (PPARg) signaling pathway - cell viability counter screen (AID 743194). Note: nearly all actives have a fitted effect of over 55% in size. Summed up:
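Viability was measured as CellTiter-Glo luminescence in GeneBLAzer PPARg UAS-bla HEK293H cells. These cells had been exposed 17 h at 37 C to compounds together with rosiglitazone at 50 nM final, with the beta-lactamase readout taken in the same wells.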

The target in assay [18] is Bile acid receptor (Homo sapiens) (UniProt Q96RI1). Put plainly: qHTS assay to identify small molecule antagonists of the farnesoid-X-receptor (FXR) signaling pathway (AID 743217; active = well fitted inhibition curve with a large enough effect in the signal ratio in the repeat runs, not every such curve was filed as active; the % refers to the signal ratio). Summed up:
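Cells carrying a UAS-driven beta-lactamase reporter (GeneBLAzer FXR-UAS-bla HEK 293T) were plated and rested 5 h at 37 °C. Compounds in DMSO were added alongside chenodeoxycholic acid agonist at 50 uM final and left 16 h at 37 °C before FRET substrate readout.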

For assay [19] the target is unchanged. Put plainly: qHTS assay to identify small molecule agonists of the farnesoid-X-receptor (FXR) signaling pathway (AID 743220; active = well fitted activation curve with a large enough effect in the signal ratio in the repeat runs, not every such curve was filed as active; the % refers to the signal ratio). An outline of the steps:
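FXR-UAS-bla HEK 293T cells carrying a UAS-driven beta-lactamase reporter were plated for 5 h at 37C/5% CO2, then exposed to DMSO-dissolved Tox21 10K compounds for 16 h at 37C. A LiveBLAzer B/G FRET substrate was loaded for 2 h at room temperature before fluorescence reading.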

Inconclusive results are not listed. The source made the active and inactive calls. Unless noted, calls come from the whole dose curve; as a rule, active = well fitted curve in the direction sought with a large enough effect in the repeat runs; inconclusive = weak or mixed curves; inactive = no such curve, though single readings can be large; an effect the other way counts as inactive or inconclusive.

Bile acid receptor (Homo sapiens), sequence (Q96RI1 whole entry, looked up): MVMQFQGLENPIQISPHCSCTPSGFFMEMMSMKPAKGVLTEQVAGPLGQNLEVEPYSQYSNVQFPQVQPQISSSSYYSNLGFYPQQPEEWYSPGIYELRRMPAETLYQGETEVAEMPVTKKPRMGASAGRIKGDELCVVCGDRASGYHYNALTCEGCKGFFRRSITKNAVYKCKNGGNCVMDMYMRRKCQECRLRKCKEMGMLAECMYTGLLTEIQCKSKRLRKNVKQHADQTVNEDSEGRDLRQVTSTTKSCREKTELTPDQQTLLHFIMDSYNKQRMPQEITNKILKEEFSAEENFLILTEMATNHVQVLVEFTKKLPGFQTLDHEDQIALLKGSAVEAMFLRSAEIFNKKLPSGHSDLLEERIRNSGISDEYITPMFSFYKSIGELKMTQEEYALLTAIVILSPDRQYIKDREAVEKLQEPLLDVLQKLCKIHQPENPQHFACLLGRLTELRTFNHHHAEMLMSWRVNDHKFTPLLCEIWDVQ
Peroxisome proliferator-activated receptor gamma (Homo sapiens), sequence (P37231 whole entry, looked up): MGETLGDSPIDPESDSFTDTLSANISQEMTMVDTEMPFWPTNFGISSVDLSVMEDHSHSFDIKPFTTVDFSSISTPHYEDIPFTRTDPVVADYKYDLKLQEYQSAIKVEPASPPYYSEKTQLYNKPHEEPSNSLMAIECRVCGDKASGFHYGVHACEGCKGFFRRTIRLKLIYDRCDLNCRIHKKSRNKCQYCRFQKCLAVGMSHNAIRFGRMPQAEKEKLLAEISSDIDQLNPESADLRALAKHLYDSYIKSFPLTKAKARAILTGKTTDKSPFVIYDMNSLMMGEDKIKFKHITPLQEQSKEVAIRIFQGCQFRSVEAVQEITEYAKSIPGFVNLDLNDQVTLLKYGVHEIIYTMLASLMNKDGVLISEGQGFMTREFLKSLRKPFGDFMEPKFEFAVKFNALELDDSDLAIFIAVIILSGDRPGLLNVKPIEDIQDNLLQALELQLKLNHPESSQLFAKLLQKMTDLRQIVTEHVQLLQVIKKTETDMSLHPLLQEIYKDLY
Vitamin D3 receptor (Homo sapiens), sequence (P11473 whole entry, looked up): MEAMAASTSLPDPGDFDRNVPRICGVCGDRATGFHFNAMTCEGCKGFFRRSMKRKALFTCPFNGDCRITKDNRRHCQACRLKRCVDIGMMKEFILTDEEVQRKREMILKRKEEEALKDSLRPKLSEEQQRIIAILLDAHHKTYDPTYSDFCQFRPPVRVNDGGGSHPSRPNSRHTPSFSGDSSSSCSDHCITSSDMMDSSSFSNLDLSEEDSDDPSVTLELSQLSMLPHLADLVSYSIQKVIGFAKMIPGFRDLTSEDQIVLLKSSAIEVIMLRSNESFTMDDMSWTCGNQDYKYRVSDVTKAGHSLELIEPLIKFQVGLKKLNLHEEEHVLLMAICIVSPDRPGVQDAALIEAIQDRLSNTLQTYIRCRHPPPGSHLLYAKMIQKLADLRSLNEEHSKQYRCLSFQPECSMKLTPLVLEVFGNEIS
Peroxisome proliferator-activated receptor delta (Homo sapiens), sequence (Q03181 whole entry, looked up): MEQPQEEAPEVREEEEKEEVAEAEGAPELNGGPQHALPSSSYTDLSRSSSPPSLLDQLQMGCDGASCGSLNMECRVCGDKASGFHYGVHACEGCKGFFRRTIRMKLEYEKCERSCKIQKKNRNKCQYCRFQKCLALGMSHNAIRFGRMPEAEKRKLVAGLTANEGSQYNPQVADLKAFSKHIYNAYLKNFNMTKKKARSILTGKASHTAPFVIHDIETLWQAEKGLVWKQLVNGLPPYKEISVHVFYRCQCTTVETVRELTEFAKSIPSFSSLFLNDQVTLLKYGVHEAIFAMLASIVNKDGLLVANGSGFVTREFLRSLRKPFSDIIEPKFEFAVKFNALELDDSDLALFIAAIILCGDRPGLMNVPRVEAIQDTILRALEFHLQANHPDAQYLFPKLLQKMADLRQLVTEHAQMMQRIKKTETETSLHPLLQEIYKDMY

Regarding `CNc1ccccc1`, the Potency result in assay [1], in assay [2], in [3], in [4], in assay [5] and in assay [6] was “inactive” throughout. For the same molecule, the Potency entry in [9], in assay [10], in assay [11], in assay [13] and in [14] was “inactive” in each case. For the same molecule, the call in assay [7], in [8], in assay [12], in assay [15] and in assay [16] was inactive.

As to `CCCCCCCCCC(C)C=O` (stereo not drawn), the Potency entry in assay [1], in assay [2], in assay [17], in assay [9], in [11] and in assay [13] was “inactive” throughout. For the same molecule, in [14], the Potency entry was “inactive”. Further, the Potency in [3] was 19.5 µM (active). The result in [7], in assay [18], in assay [19], in assay [15] and in [16] was inactive.

With `NCCOCCOCCN`, the Potency result in assay [1], in assay [2], in assay [4], in [6] and in assay [11] was “inactive” throughout. The Potency in assay [5] is 48.6 µM (active); in [13] it was 6.92 µM (active); in assay [14], 19.5 µM (active). In addition, the result in assay [7] was inactive.

In the case of `CC1=C(C)C(=O)C(CCCCC#CCCCC#CCO)=C(C)C1=O`, the Potency result in assay [1], in assay [2], in assay [3], in assay [6], in [11] and in assay [13] was “inactive” throughout. Moreover, in assay [14], the Potency result was “inactive”. For the same molecule, the Potency in assay [4] was 29.8 µM (active); in [5], 23.7 µM (active). Also, the call in assay [18] was inactive.

With `COc1ccc(/C=C/c2cc(OC)cc(=O)o2)cc1`, the Potency result in [1], in [2], in assay [3], in assay [17], in assay [6] and in [9] was “inactive” in each case. Further, in [10], the Potency result was “inactive”. In addition, in assay [5], the Potency is 0.443 µM (active). For the same molecule, the molecule was called inactive in assay [7], in assay [8], in assay [12], in assay [18], in [19] and in assay [15]. The outcome in [16] was inactive.

For `O=C(O)COCC(=O)O`, the Potency entry in assay [1], in assay [2], in [3], in [5], in assay [6] and in assay [9] was “inactive” throughout. Further, the Potency result in [11] and in assay [13] was “inactive” each time. The call in assay [7], in assay [8], in assay [18], in assay [19], in assay [15] and in assay [16] was inactive.

With `Cc1c(-c2cccnc2)c2ccccc2n1CCCCC(=O)O`, the Potency result in assay [1], in [2], in assay [17], in assay [6], in [9] and in [11] was “inactive” throughout. The Potency entry in assay [13] and in assay [14] was “inactive” in each case. Further, the call in assay [7], in assay [8], in [12], in assay [18], in assay [19] and in assay [15] was inactive. In assay [16], the molecule was called inactive.

For `O=C(O)CCc1nc2ccccc2[nH]1`, the Potency result in [1], in assay [2], in assay [17], in assay [5], in assay [6] and in assay [10] was “inactive” each time. Also, the Potency result in assay [11] and in assay [13] was “inactive” throughout. In addition, the molecule was classed as inactive in assay [7], in [8] and in assay [12].

For `CCCCCCCCNC`, the Potency entry in assay [1], in assay [2], in assay [3], in [17], in assay [5] and in assay [6] was “inactive” each time. In addition, the Potency entry in assay [9], in assay [10], in assay [11], in [13] and in assay [14] was “inactive” in each case. The molecule was classed as inactive in assay [7], in [8], in [12], in [18], in assay [19] and in [15]. For the same molecule, the result in assay [16] was inactive.

Take `Cc1c(Nc2ncccc2C(=O)O)cccc1C(F)(F)F`: the Potency result in assay [1], in [2], in assay [17], in assay [6] and in assay [9] was “inactive” throughout. Moreover, the call in assay [7] and in [8] was inactive.

As for `Cc1nc(C)c(C)nc1C`, the Potency entry in [1], in assay [2], in assay [3], in [4], in [6] and in [9] was “inactive” throughout. The Potency result in assay [10], in [11], in assay [13] and in assay [14] was “inactive” throughout. Besides, the call in [7], in assay [8], in assay [12], in assay [15] and in [16] was inactive.

The values above are taken from PubChem BioAssay (Tox21).
